Records with an inconclusive call do not appear. Unmarked numbers belong to inactive results. The source made the active and inactive calls. The call rests on the fitted dose curve; in most records, active means well fitted curve in the direction sought with a large enough effect; inconclusive means small, poorly fitted or top-dose-only effect, or another doubt; inactive means no such curve, though single readings can be large; an effect the other way counts as inactive or inconclusive. *1 amine or outer side, *2 acyl side, *3 side chain or, on linkers, in order; H or OH if unused. Where a SMILES comes first, the peptide text is derived from it. Bridges are numbered along the chain shown (N, C = ends). [ ]: non-standard residue; d: D form. The star is where a group is joined. ξ: configuration not given here. ξhTyr(3S-OH,4S-OH,3'-OSO3H) = NC(C(=O)O)[C@H](O)[C@@H](O)c1ccc(O)c(OS(=O)(=O)O)c1; Orn(4R-OH,5R-OH) = O=C([C@H](C[C@@H](O)[C@@H](O)N[*:3])N[*:1])[*:2]; X2 = CCCCCOc1ccc(-c2cc(-c3ccc(C(=O)*)cc3)no2)cc1; X3 = C[C@H]1CN([*:1])C(C(=O)[*:2])[C@H]1O; ξGln(3R-OH) = NC(=O)C[C@@H](O)C(N)C(=O)O; ξPro(4R-OH) = O=C(O)C1C[C@@H](O)CN1; ξThr(3R) = C[C@@H](O)C(N)C(=O)O

Drawing on PubChem BioAssay (NCATS), this text covers Potency, outcome and activity change, negative = inhibition for 18 compounds.

Experiment [1] can be described thus: P-glycoprotein substrates identified in KB-3-1 adenocarcinoma cell line, qHTS therapeutic library screen (AID 1346986). Further: nearly all actives have a fitted effect of over 60% in size. The essentials:
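Dose-response cytotoxicity, KB-3-1 vs P-gp-high KB-8-5-11, no colchicine in assay medium. Read: CellTiter-Glo at 72 h.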

A short description of experiment [2]: P-glycoprotein substrates identified in KB-8-5-11 adenocarcinoma cell line, qHTS therapeutic library screen (AID 1346987). Further: nearly all actives have a fitted effect of over 65% in size. The procedure, abridged:
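In this qHTS, P-gp-rich KB-8-5-11 cells received library compounds across a concentration range. Viability was quantified by luminescence after 72 h at 37 degree C.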

In experiment [3] the test system is Zika virus NS2B-NS3 protease (linked construct). The experiment is described as follows: Confirmatory screen NINDS AMC qHTS for Zika virus inhibitors (AID 1347152). Further: potency means the concentration at half of the fitted maximal effect; nearly all actives have a fitted effect of over 70% in size. The procedure, abridged:
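IC50s from 4-parameter Hill fits of percent inhibition, based on AMC fluorescence gain (340/450 nm) over 15 min with 10 microM Bz-Nle-KRR-AMC. Enzyme: 1 nM linked NS2B-NS3 in Tris-HCl pH 8.0; 15-min compound preincubation.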

For experiment [4], the system named is Zika virus NS2B-NS3 protease (unlinked complex). The experiment is described as follows: Confirmatory screen GU AMC qHTS for Zika virus inhibitors (AID 1347153). Further: potency means the concentration at half of the fitted maximal effect; nearly all actives have a fitted effect of over 70% in size. The procedure, abridged:
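Unlinked enzyme 25 nM, Tris pH 8.0/0.01% Tween 20; cpd 15 min RT, dark; + AMC substrate 10 µM (Km 18.3 µM); 340/450 nm read at t0 and 15 min; % inhibition → 4-param fit.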

The nature of experiment [5]: Confirmatory screen GU Rhodamine qHTS for Zika virus inhibitors qHTS (AID 1347157). Further: potency means the concentration at half of the fitted maximal effect; nearly all actives have a fitted effect of over 70% in size. The essentials:
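Percent inhibition came from the 15-min rise in Rhodamine110 fluorescence (1.5 microM substrate, ~15% conversion), normalized to no-inhibitor and no-enzyme wells and Hill-fitted. Unlinked protease, 25 nM, pH 8.0 Tris buffer; compounds up to 114 microM, 15-min preincubation.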

Experiment [6] relates to Zika virus NS2B-NS3 protease (unlinked complex). Put plainly: Primary screen GU Rhodamine qHTS for Zika virus inhibitors: Unlinked NS2B-NS3 protease assay (AID 1347159). Further: nearly all actives have a fitted effect of over 60% in size. Further: potency means the concentration at half of the fitted maximal effect. On activity change, negative = inhibition: on the % scale 0 is the no-effect control and ±100 the full control effect. The essentials: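 Unlinked NS2B/NS3, 25 nM; Rhod110 peptide, 1.5 microM; compounds, up to 114 microM. Reaction run 15 min at RT in 10 mM Tris-HCl pH 8.0, 0.01% Tween 20; kinetic fluorescence change fitted with a 4-parameter Hill model.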

For experiment [7], the system named is Zika virus NS2B-NS3 protease (linked construct). Put plainly: Primary screen NINDS Rhodamine qHTS for Zika virus inhibitors (AID 1347160). Further: nearly all actives have a fitted effect of over 55% in size. Further: potency means the concentration at half of the fitted maximal effect. On activity change, negative = inhibition: on the % scale 0 is the no-effect control and ±100 the full control effect. The essentials:
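Single-chain NS2B-NS3 protease, 25 nM, pH 8.0; compounds preincubated 15 min. Activity: Rhodamine110 release from 1.5 microM substrate over 15 min, room temperature, data fitted to 4-parameter Hill.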

The nature of experiment [8]: Confirmatory screen NINDS Rhodamine qHTS for Zika virus inhibitors (AID 1347161). Further: potency means the concentration at half of the fitted maximal effect; nearly all actives have a fitted effect of over 60% in size. The essentials:
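Rhodamine110-peptide cleavage (1.5 µM substrate) by 25 nM linked NS2B-NS3 enzyme at pH 8.0 (Tris, Tween 20), after 15 min RT preincubation with compounds; 15-min fluorescence change normalized to controls and Hill-fitted.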

For experiment [9], the system named is Zika virus NS2B-NS3 protease (linked). The experiment is described as follows: 384 well plate NINDS AMC confirmatory qHTS for Zika virus inhibitors (AID 1347163). Further: nearly all actives have a fitted effect of over 50% in size. Further: potency means the concentration at half of the fitted maximal effect.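 On activity change, negative = inhibition: linked protease at 5 30 or 60 nM final depending on run; fluorescence of AMC released from Ac-VKTGKR-AMC peptide cleaved by the protease; top concentration of the series differs between compounds; 0% = no-inhibitor control and -100% = no-enzyme control.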 The essentials:
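Enzyme (5, 30 or 60 nM final) first met test compounds for ~15 min. The AMC-tagged peptide Ac-VKTGKR-AMC followed at 30 microM. Fluorescence was then recorded at 25 min and scaled against no-enzyme and no-inhibitor wells.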

For experiment [10], the system named is Zika virus NS2B-NS3 protease (linked construct). The experiment is described as follows: 384 well plate NINDS Rhodamine confirmatory qHTS for Zika virus inhibitors (AID 1347164).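 Further: fluorescence from protease cleavage of Ac-LKRR-rhodamine 110 substrate; potency means the concentration at half of the fitted maximal effect; nearly all actives have a fitted effect of over 65% in size.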 The procedure, abridged: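 Fluorescence at 485/538 nm was measured 25 minutes after adding 10 microM Ac-LKRR-Rd substrate, in the dark at room temperature. The protease (5, 30 or 60 nM final) had been preincubated ~15 minutes with compound; aprotinin as control.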

Experiment [11] can be described thus: Vero cells viability qHTS for Zika virus inhibitors (AID 1347167). Further: on the % scale 0 is the no-effect control and ±100 the full control effect. The procedure, abridged: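 Luminescent ATP readout (CellTiter Glo) after 30 min at 37 degrees C gives viability; cells in DMEM + 4% FBS were treated 24 to 48 hours with compound, following overnight attachment.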
Experiment [12] has as its system Zika virus NS2B-NS3 protease. Put plainly: Primary screen GU AMC qHTS for Zika virus inhibitors (AID 1347154).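 Further: 0% = no-inhibitor control and -100% = no-enzyme control; nearly all actives have a fitted effect of over 70% in size.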 The procedure, abridged: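 Fluorogenic AMC-substrate cleavage by noncovalent NS2B-NS3 protease complex (25 nM, pH 8.0 Tris buffer with Tween 20) followed for 15 minutes at room temperature (~20% conversion). Percent inhibition from ex340/em450 signal change, fitted by 4-parameter Hill equation.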

Consider `CC1CCC2C(C)(C)[C@H](O)CC[C@]2(C)C12Cc1c(O)cc3c(c1O2)CN(C(CCC(=O)O)C(=O)O)C3=O` (stereo not given in full), for which the Potency entry in experiment [1] and in experiment [2] was “inactive” in each case.

As to `C=C(CC/C=C(\C)C(=O)O)C1(O)CC=C(C)CC1` (stereo not given), the Potency result in [1] and in [2] was “inactive” throughout.

Consider `O=C(Nc1ccccc1)Nc1ccc(-c2ccc(C(=O)C3CCCC3C(=O)O)cc2)cc1` (stereo not given), for which the Potency result in experiment [1], in [2] and in experiment [9] was “inactive” in each case. Besides, the Potency is 27.8 µM (active) in experiment [3]; 35 µM (active) in experiment [4]; 4.94 µM (active) in experiment [5]; 5.01 µM (active) in experiment [6]; 3.55 µM (active) in [7]; 3.93 µM (active) in experiment [8]. Further, the Potency in [10] was 11.2 µM (active). Also, the result in experiment [11] was inactive.

For the compound `CC(=O)OC1CC(=O)C2(C)C3CC4=C(OC(C)CC4=O)OC3(C)CCC2C1(C)C` (stereo not given), the Potency result in [1] and in [2] was “inactive” throughout.

In the case of `CCC(C)/C=C(C)/C=C/C1=CC2=C(Cl)C(=O)C(C)(OC(C)=O)C(=O)C2=CN1CCCCC(N)C(=O)O` (stereo not given), the Potency result in [1] and in experiment [2] was “inactive” throughout.

In the case of `CC(=O)OC/C(=C/C(=O)O)CC[C@@H]1C(CO)=CC[C@@H]2C(C)(C)CCC[C@@]12C`, the Potency entry in experiment [1] and in [2] was “inactive” in each case.

In the case of `CC(C)CC(c1c(O)c(C=O)c(O)c(C=O)c1O)C1CCC(C)(O)C2CC(C(C)(C)O)CCC12C` (stereo not given), the Potency result in experiment [1] and in experiment [2] was “inactive” each time. The Potency is 3.41 µM (active) in experiment [5]; 5.01 µM (active) in experiment [7]; 3.41 µM (active) in experiment [8]; 50.1 µM (active) in experiment [9]; 15.8 µM (active) in [10]. Further, the compound was called inactive in experiment [11].

With `COC(=O)C1=COC(OC2OC(CO)C(O)C(O)C2O)C2C(COC(=O)/C=C/c3ccc(O)c(O)c3)C(O)C(O)C12` (stereo not given), the Potency entry in experiment [1] and in [2] was “inactive” each time.

In the case of `CCCCCOc1ccc(-c2cc(-c3ccc(C(=O)N[C@H]4C[C@@H](O)[C@@H](O)NC(=O)C5[C@@H](O)[C@@H](C)CN5C(=O)C([C@H](O)CC(N)=O)NC(=O)C([C@H](O)[C@@H](O)c5ccc(O)c(OS(=O)(=O)O)c5)NC(=O)C5C[C@@H](O)CN5C(=O)C([C@@H](C)O)NC4=O)cc3)no2)cc1` (stereo partly drawn) (X2-[Orn(4R-OH,5R-OH)][ξThr(3R)][ξPro(4R-OH)][ξhTyr(3S-OH,4S-OH,3'-OSO3H)][ξGln(3R-OH)][X3]; lactam 1-C), the Potency result in [1] and in experiment [2] was “inactive” each time. Moreover, the Potency in experiment [3] was 21.5 µM (active); in [4], 21.5 µM (active); in [5], 4.82 µM (active); in experiment [6], 2.24 µM (active); in experiment [7], 4.47 µM (active); in experiment [8] it was 4.29 µM (active). Moreover, the call in [11] was inactive.

As for `O=S(=O)(O)c1ccc(Nc2ncnc3c2ncn3[C@@H]2O[C@H](CO)[C@@H](O)[C@H]2O)cc1`, the Potency result in experiment [1], in [2], in experiment [6] and in experiment [7] was “inactive” throughout. In addition, the outcome in [12] was inactive.

With `C=C1CC[C@H]2[C@@](C)(CCC(OC3OC(CO)C(O)C(O)C3O)[C@@]2(C)CO)C1C(=O)CC1=CCOC1=O` (stereo not given in full), the Potency entry in [1] and in [2] was “inactive” throughout.

Consider `COc1ccccc1Oc1c(NS(=O)(=O)c2ccc(C)cn2)nc(-c2ccncc2)nc1OC`, for which the Potency entry in experiment [1] and in experiment [2] was “inactive” in each case.

On to `C[C@@H]1O[C@@H](O[C@H]2[C@H](O[C@H]3[C@H](O[C@H]4CC[C@@]5(C)C(CC[C@]6(C)C5CC=C5[C@@H]7CC(C)(C)C[C@@H](O)[C@]7(C)CC[C@]56C)C4(C)C)O[C@H](C(=O)O)[C@@H](O)[C@@H]3O)O[C@H](C(=O)O)[C@H](O)[C@@H]2O)[C@H](O)[C@H](O)[C@H]1O` (stereo not given in full), for which the outcome in [1] and in experiment [2] was “inactive [at 9.29 µM]” each time.

Take `COc1c2cc(c(O[C@@H]3O[C@H](CO)[C@@H](O)[C@H](O)[C@H]3O)c1OC)CCCCC(O)CCc1ccc(O)c-2c1` (stereo not given in full): the Potency entry in experiment [1] and in experiment [2] was “inactive” in each case.

As for `CC(C)=CCC[C@@](C)(O)[C@H]1CC[C@]2(C)[C@@H]1[C@H](O)CC1[C@@]3(C)CC[C@H](O[C@@H]4O[C@H](CO)[C@@H](O)[C@H](O)[C@H]4O[C@@H]4O[C@H](CO)[C@@H](O)[C@H](O)[C@H]4O)C(C)(C)[C@@H]3CC[C@]12C` (stereo not given in full), the Potency entry in experiment [1], in experiment [2] and in experiment [6] was “inactive” throughout. Further, the Potency in [5] was 14.7 µM (active); in experiment [8] it was 16.5 µM (active).

On to `NC[C@@H]1O[C@@H](O[C@@H]2[C@@H](O[C@@H]3O[C@H](CO)[C@@H](O)[C@H]3O)[C@H](O)[C@@H](N)C[C@H]2N)[C@@H](N)[C@H](O)[C@H]1O`, for which the outcome in experiment [1] and in experiment [2] was “inactive [at 9.29 µM]” in each case. For the same compound, the activity change, negative = inhibition in experiment [6] is 6.33% [at 19.1 µM]. The Potency result in experiment [7] was “inactive”.

For `O=C(OCC1=CC(Cl)C(O)C(OC(=O)c2ccccc2)C1O)c1ccccc1` (stereo not given), the Potency entry in [1], in experiment [2], in experiment [6] and in experiment [7] was “inactive” throughout.

For `NC[C@H]1CCC[C@@H](CNC(=O)[C@@H](Cc2c[nH]c3ccccc23)NC(=O)N2CCC3(C=Cc4ccccc43)CC2)C1`, the Potency result in experiment [1], in experiment [2], in experiment [6] and in [7] was “inactive” each time.
